Source: PubChem (National Center for Advancing Translational Sciences (NCATS))
Only some compounds are listed: those with a hit (about 11% of all), similar ones and a draw of the others.
JMJD2A Tudor inh – qHTS Assay for Inhibitors of JMJD2A-Tudor Domain. Potency, µM (doses to about 114 µM), for inactives: at the highest dose activity change, negative = inhibition, hits mostly inhibitors. hit rate 4.4% among 390,000. AlphaScreen JMJD2A-Tudor / H3K4me3 peptide binding; also: % is scaled to controls: 0 for no effect and ±100 for the full control effect; nearly all actives have a fitted effect of over 50% in size
Target sequence (O75164 whole entry, looked up, the tested form may be a part): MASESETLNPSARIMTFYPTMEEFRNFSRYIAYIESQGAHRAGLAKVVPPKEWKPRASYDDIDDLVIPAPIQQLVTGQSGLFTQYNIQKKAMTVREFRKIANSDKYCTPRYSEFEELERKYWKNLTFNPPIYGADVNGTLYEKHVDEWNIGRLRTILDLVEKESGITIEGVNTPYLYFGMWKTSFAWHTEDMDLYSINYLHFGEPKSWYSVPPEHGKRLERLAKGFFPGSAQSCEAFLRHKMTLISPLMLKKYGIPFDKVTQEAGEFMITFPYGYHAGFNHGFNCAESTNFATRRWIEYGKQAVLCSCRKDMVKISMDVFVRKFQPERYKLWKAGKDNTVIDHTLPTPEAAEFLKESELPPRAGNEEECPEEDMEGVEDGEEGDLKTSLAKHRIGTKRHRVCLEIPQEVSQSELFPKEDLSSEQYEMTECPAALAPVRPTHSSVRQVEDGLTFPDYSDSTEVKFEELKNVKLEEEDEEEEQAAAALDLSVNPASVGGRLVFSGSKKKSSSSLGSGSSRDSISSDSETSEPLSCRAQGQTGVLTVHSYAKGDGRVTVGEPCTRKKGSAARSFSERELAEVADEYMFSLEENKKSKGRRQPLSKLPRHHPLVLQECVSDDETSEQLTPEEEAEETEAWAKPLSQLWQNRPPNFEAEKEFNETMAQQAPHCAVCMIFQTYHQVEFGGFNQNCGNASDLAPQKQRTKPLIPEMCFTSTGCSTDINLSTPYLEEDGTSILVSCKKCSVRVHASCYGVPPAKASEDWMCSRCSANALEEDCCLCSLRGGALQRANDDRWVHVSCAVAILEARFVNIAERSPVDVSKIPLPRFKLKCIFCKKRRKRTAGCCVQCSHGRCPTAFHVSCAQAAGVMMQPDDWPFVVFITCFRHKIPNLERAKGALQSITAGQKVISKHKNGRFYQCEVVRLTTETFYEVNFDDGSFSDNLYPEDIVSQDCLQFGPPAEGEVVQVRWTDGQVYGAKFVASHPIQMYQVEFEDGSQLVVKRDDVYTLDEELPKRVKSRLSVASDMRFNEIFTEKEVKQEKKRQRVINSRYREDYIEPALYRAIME
HP1b binding inh – HTS for Inhibitors of HP1-beta Chromodomain Interactions with Methylated Histone Tails | Chromobox protein homolog 1 (Homo sapiens), P83916 | AlphaScreen HP1-beta / biotin-H3K9me3 peptide binding | Potency, µM (highest dose often 114 µM), for the others: at the highest dose activity change, negative = inhibition, usual class: inhibitors | hit rate 0.56% among 390,000 | AID 540317, 2011; also: nearly all actives have a fitted effect of over 70% in size
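Compound inhibition of the preformed complex between 50 nM HP1-beta and 50 nM biotinylated H3K9me3 peptide was read by AlphaScreen. Buffer was PBS pH 7.4 with 0.01% Tween-20. Incubations ran 30 min at room temperature, with 10 ug/mL donor/acceptor beads.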
L3MBTL1 inh – qHTS Assay for the Inhibitors of L3MBTL1; AlphaScreen L3MBTL1–H3K9me1 peptide binding; AID 485360, 2010; Potency, µM (highest dose often 57.1 µM), inactives show top-dose activity, negative = inhibition, most hits filed as inhibitors; Lethal(3)malignant brain tumor-like protein 1 (Homo sapiens), Q9Y468; hit rate 0.66% among 230,000; also: % is scaled to controls: 0 for no effect and ±100 for the full control effect; nearly all actives have a fitted effect of over 60% in size
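L3MBTL1 50 nM + b-AHA-H3(1-15)K9me1 75 nM, 30 min RT; compound added, 30 min RT; streptavidin donor/Ni-chelate acceptor beads 10 ug/mL each final, 30 min RT dark; AlphaScreen read.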
BAZ2B block – qHTS Assay for Inhibitors of BAZ2B. Bromodomain adjacent to zinc finger domain protein 2B (Homo sapiens), Q9UIF8. Potency, µM (doses to about 114 µM), inactives show at the top dose activity change, negative = inhibition, actives largely listed as inhibitors. AlphaScreen BAZ2B-H3K14Ac peptide displacement. hit rate 4.4% among 360,000; also: % is scaled to controls: 0 for no effect and ±100 for the full control effect; nearly all actives have a fitted effect of over 60% in size
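Complex of BAZ2B and biotin-H3K14Ac (50 nM apiece) forms over 30 min at RT, then faces library compounds up to 110 uM for another 30 min; AlphaScreen beads added, 20 min dark incubation, luminescence read.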
G9a block – qHTS Assay for Inhibitors of Histone Lysine Methyltransferase G9a; Histone-lysine N-methyltransferase EHMT2 (Homo sapiens), Q96KQ7; G9a H3K9 monomethylation, AlphaScreen, 2 h; Potency, µM (titrated, usually from 102 µM), without a hit: at the highest dose activity, negative = inhibition, hits mostly inhibitors; hit rate 8.8% among 350,000; AID 504332, 2011; also: % is scaled to controls: 0 for no effect and ±100 for the full control effect; nearly all actives have a fitted effect of over 75% in size
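AlphaScreen detection with an anti-monomethyl H3K9 antibody quantified product after a 2 h room-temperature reaction containing 500 nM biotinylated H3K9 peptide, 20 µM SAM and 20 nM enzyme, which had been preincubated 15 min with compound.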
Active calls of the source: *; [ ] = remark or other dose. Calls follow the shape of the dose curve; as a rule, active = well fitted inhibition curve with a large enough effect; inconclusive = small, poorly fitted or top-dose-only effect; inactive = no such curve, though single readings can be large or run the other way. Potency is read from the fitted curve at half-maximal effect.

COc1ccccc1C(=O)Oc1c(Sc2ccccc2)c(C)nn1-c1ccccc1 was read as JMJD2A Tudor inh 28%, HP1b binding inh 91%, BAZ2B block 26% and G9a block -28%[59 µM].
For O=C(NC(NC(=S)Nc1c(Cl)cccc1Cl)C(Cl)(Cl)Cl)OCc1ccccc1 (configuration not stated) the results were JMJD2A Tudor inh -17%, HP1b binding inh 10%, L3MBTL1 inh -13%, BAZ2B block -23% and G9a block 3.2µM*.
`Cn1c(=S)[nH]c2ccccc21` gave JMJD2A Tudor inh 50µM*, HP1b binding inh -11%, BAZ2B block -35% and G9a block 8.9µM*.
For CCOc1cc(/C=C2\C(=O)N(c3ccc(C(N)=O)cc3)N=C2C)ccc1OC(=O)c1cccs1 the results were JMJD2A Tudor inh -28%, HP1b binding inh -21%, L3MBTL1 inh -17%, BAZ2B block 50µM* and G9a block 45µM*.
Screening CCc1ccc(NC(=O)CN2C(=O)C(c3ccc(F)cc3)=NC2(C)C)cc1 returned JMJD2A Tudor inh -11%, HP1b binding inh 28%, BAZ2B block -1% and G9a block -4%[59 µM].
N[C@@H](C(=O)N[C@@H]1C(=O)N2C(C(=O)O)=C(Cl)CS[C@H]12)c1ccccc1 was read as JMJD2A Tudor inh 25µM*, HP1b binding inh 18%, L3MBTL1 inh inconclusive, BAZ2B block 32µM* and G9a block 50µM*.
Screening CCOC(=O)c1cc(NC(=O)c2ccc(F)cc2)c(=O)n2c1oc1ccc(Cl)cc12 returned JMJD2A Tudor inh -3%, HP1b binding inh 56%, BAZ2B block 37% and G9a block 46%[59 µM].
Screening Cc1ccc(O)c(N/C=C/C(=O)c2ccc(F)cc2)c1 returned JMJD2A Tudor inh -14%, HP1b binding inh 48%, L3MBTL1 inh 2%, BAZ2B block -4% and G9a block 35µM*.
COc1cc(NC(=O)Cn2c(=O)oc3cc(S(=O)(=O)N4CCCCCC4)ccc32)cc(OC)c1 was read as JMJD2A Tudor inh -20%, HP1b binding inh 21%, BAZ2B block -2% and G9a block -24%[59 µM].
COCCN(C(=O)CSc1nnc(-c2cccs2)n1N)c1c(N)n(Cc2ccccc2)c(=O)[nH]c1=O was read as JMJD2A Tudor inh -6%, HP1b binding inh 50%, BAZ2B block -4% and G9a block 56µM*.
For Nc1cc(=O)[nH]c(SCC(=O)N2CCCc3ccccc32)n1 the results were JMJD2A Tudor inh -12%, HP1b binding inh 17%, L3MBTL1 inh 5%, BAZ2B block 7% and G9a block 8%[59 µM].
Screening Cc1cc(O)c2c(c1)CC1C3CCC4CC(=O)CCC4(C)C3CC(=O)C21C (configuration not stated) returned JMJD2A Tudor inh -7% and HP1b binding inh 23%.
`S=c1nc(-c2cc(Cl)ccc2Cl)[nH][nH]1` gave JMJD2A Tudor inh 5µM*, HP1b binding inh inconclusive, L3MBTL1 inh 16%, BAZ2B block -23% and G9a block 1.6µM*.
For C=CCn1c(SCC(=O)N(CC)c2c(N)n(Cc3ccccc3)c(=O)[nH]c2=O)nnc1-c1ccccc1OC the results were JMJD2A Tudor inh -12% and HP1b binding inh 23%.
For CCN(CC)c1ccc(CN(C(=O)c2cc(OC)c(OC)c(OC)c2)C2CCS(=O)(=O)C2)cc1 (configuration not stated) the results were JMJD2A Tudor inh inconclusive, HP1b binding inh -5%, L3MBTL1 inh -5%, BAZ2B block inconclusive and G9a block 35µM*.
`O=C(NC1CCCCC1)C(c1ccncc1)N(C(=O)Cn1nnc(-c2cccs2)n1)C1CCCC1` (configuration not stated) gave JMJD2A Tudor inh -28%, HP1b binding inh 5%, L3MBTL1 inh 1%, BAZ2B block 4% and G9a block 22µM*.
For COCc1cc(=O)[nH]c(Nc2nc3ccccc3o2)n1 the results were JMJD2A Tudor inh 79µM*, HP1b binding inh 47%, L3MBTL1 inh 0%, BAZ2B block 40µM* and G9a block 68%[59 µM].
For CCN(CCCNC(=O)c1cc(Nc2ccccc2OC)nc2ccccc12)c1cccc(C)c1 the results were JMJD2A Tudor inh -23%, HP1b binding inh 63% and G9a block -5%[59 µM].
Screening CCC1CCCCN1CCCNC(=O)c1[nH]c2ccccc2c1Sc1ccc(Cl)cc1 (configuration not stated) returned JMJD2A Tudor inh -6%, HP1b binding inh 43%, BAZ2B block -36% and G9a block -44%[59 µM].
Cc1cc(CNC(=O)CC2C(=O)NCCN2Cc2ccccc2)nn1C (configuration not stated) was read as JMJD2A Tudor inh -10%, HP1b binding inh 51%, BAZ2B block -2% and G9a block 45µM*.
`O=C(Cc1cccs1)N=Nc1c(O)[nH]c2ccccc12` gave JMJD2A Tudor inh -15%, HP1b binding inh 21%, BAZ2B block -31% and G9a block 22%[59 µM].
For COc1cc2c(cc1OC)-c1cc(NC3CCCCCCC3)nc(=O)n1CC2 the results were JMJD2A Tudor inh -20%, HP1b binding inh 16%, L3MBTL1 inh 4%, BAZ2B block -29% and G9a block 45µM*.
For Cc1cccc(NS(=O)(=O)c2ccc3oc(=O)ccc3c2)c1C the results were JMJD2A Tudor inh -1%, HP1b binding inh 24%, L3MBTL1 inh -12% and BAZ2B block 8%.
`Cc1ccc(Cn2ncn(-c3ccccc3)c2=O)cc1` gave JMJD2A Tudor inh 2%[57.1 µM], HP1b binding inh 49%, L3MBTL1 inh 4%, BAZ2B block 1% and G9a block -1%.
For CNCCCC1c2ccccc2C=Cc2ccccc21 the results were JMJD2A Tudor inh -14%, HP1b binding inh 10%, L3MBTL1 inh -27%, BAZ2B block -3% and G9a block 22%[59 µM].
COc1ccccc1N1CCN(c2ncccc2-c2nc(-c3ccc(Cl)cc3)no2)CC1 was read as JMJD2A Tudor inh -18%, HP1b binding inh 11%, BAZ2B block -4% and G9a block -10%[59 µM].
`COc1cccc(CNC(=O)Cn2ncn3cccc3c2=O)c1OC` gave JMJD2A Tudor inh -16%, HP1b binding inh 27%, L3MBTL1 inh -3%, BAZ2B block -30% and G9a block 6%.
For CC1(C)CC(=O)C(=CN2CCOCC2)C(=O)C1 the results were JMJD2A Tudor inh 1%, HP1b binding inh 48%, L3MBTL1 inh inconclusive, BAZ2B block -34% and G9a block 35µM*.
